# BoNT-A LC inh2 – BoNT A light chain protease inhibition | multiplex microsphere protease substrate cleavage, flow cytometry | inhibition, % at 10 µM | actives 0.17% (n = 360,000); also: plate controls were buffer without enzyme for full effect and enzyme alone for no effect
# BoNT F protease – inhibitors of Botulinum neurotoxin F light chain protease; Multiplex microsphere protease cleavage assay, flow cytometry; inhibition, % at 10 µM; actives 0.22% (n = 360,000); AID 588497; in the data active = inhibition above about 35%, passing the limit was not always enough; inconclusive = no clear call, values can overlap the other calls; also: plate controls were buffer without enzyme for full effect and enzyme alone for no effect
# Bead autofluor – compound fluorescence in toxin protease inhibitor counterscreen | compound autofluorescence counterscreen, microsphere flow cytometry; hits give high values | fluorescence intensity (test concentration not listed) | actives 3.1% (n = 360,000); in the data active = fluorescence intensity above about 16000; inconclusive = no clear call, values can overlap the other calls
# Anthrax LF prot – blocks Bacillus anthracis lethal factor protease; AID 588501; actives 0.12% (n = 360,000); multiplex microsphere protease cleavage assay, LF; inhibition, % at 10 µM; also: plate controls were buffer without enzyme for full effect and enzyme alone for no effect
# Target sequence (P15917 whole entry, looked up): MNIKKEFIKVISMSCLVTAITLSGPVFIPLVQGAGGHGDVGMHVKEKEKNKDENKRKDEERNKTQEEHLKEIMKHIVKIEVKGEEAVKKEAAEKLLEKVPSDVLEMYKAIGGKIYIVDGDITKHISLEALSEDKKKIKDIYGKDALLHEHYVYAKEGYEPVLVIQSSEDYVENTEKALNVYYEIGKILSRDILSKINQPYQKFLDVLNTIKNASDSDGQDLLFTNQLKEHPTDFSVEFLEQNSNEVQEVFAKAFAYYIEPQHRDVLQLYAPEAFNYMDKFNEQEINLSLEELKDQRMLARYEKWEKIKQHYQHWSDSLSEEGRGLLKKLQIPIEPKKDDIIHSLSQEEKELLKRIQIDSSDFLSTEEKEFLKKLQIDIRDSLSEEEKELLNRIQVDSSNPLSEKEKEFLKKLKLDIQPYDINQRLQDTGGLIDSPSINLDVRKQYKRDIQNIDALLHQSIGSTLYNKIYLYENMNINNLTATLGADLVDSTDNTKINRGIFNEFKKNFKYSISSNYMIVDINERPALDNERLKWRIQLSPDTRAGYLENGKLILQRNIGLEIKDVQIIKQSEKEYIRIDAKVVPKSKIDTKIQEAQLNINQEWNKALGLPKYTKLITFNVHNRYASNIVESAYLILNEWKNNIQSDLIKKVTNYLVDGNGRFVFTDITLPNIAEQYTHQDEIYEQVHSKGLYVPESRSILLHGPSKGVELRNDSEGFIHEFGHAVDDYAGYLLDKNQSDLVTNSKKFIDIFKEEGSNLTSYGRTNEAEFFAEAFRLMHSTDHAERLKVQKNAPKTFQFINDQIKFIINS
# MazEF act – increases E. coli MazEF RNase cleavage of RNA; P0AE70; FAM/BHQ RNA-DNA oligo cleavage fluorescence, 5 h; activation, % at 20 µM; actives 0.32% (n = 350,000); AID 504720; in the data active = activation above about 50%
# * marks the source's active call; other numbers are inactive results; ? = inconclusive; · = no result given; ! = not active in a repeat. Shown are actives, neighbours in structure and some others; about 3.7% of the full set was active somewhere. Rule as the data show it, unless noted: active = inhibition above about 30%; inconclusive = no clear call, values can overlap the other calls; inactive = below that.
SMILES,BoNT-A LC inh2,BoNT F protease,Bead autofluor,Anthrax LF prot,MazEF act
Oc1[nH]c2ccccc2c1N=Nc1cccc(Cl)c1,3.5,-18.2,3507,2.5,362.1*
Cc1ccc(C(C(=O)NC2CCCCC2)N(C(=O)Cc2c[nH]c3ccccc23)c2ccccc2)o1 (configuration not stated),?,3.6,20827*,-1.8,-2.4
CCCN1CCN(C(=O)c2ccc(Sc3ccc(C)cc3)c(NC(C)=O)c2)CC1,-3.6,-5.5,24723*,-0.1,-7.2
CC(C)CC1NC(=O)N(CC(=O)Nc2ccc(OCc3ccccc3)cc2)C1=O (configuration not stated),·,·,·,·,-3.9
Cc1nc(-c2ccccc2)cc(N2CCCC2)n1,?,1.5,23051*,-0.9,0.2
Cc1cc(/C(=N/O)C(C)(C)NO)ccc1Cl,1.0,-3.7,22038*,-0.6,19.1
COC(=O)c1ccc(-n2nnnc2SC)cc1,-1.5,2.2,?,22.5,-7.4
COc1ccc(-n2nnc3c(=O)n(Cc4ccccc4C)cnc32)cc1,-1.3,-12.9,11273,-7.2,-0.6
Cc1nn(C)c(=O)n1-c1ccccc1,-0.7,-2.1,3995,-5.7,-3.4
Cc1ccc(S(=O)(=O)N2C[C@H]3C(=O)C[C@@H]4C(=O)N(c5ccccc5)C(=O)[C@@H]4[C@@H]3C[C@H]2c2cccc(Cl)c2)cc1,0.0,-1.4,5467,1.2,·
CN1CCN(C(=O)c2ccc(-c3nn(C)c(=O)c4ccccc34)cc2)CC1,1.5,2.8,10791,-1.6,-4.5
O=C1CSC(=S)N1/N=C/C=C/c1ccccc1,42.8*,10.9,1986,20.6,2.1
O=C(c1ccc(Cl)cc1)N(Cc1ccc(Br)cc1)N1C(=O)CCC1=O,0.1,-6.4,4462,-3.9,11.3
CCOC(=O)C1CCCN(Cc2cc(Br)ccc2OC)C1 (configuration not stated),0.5,4.2,8933,2.6,-6.4
O=C(O)CCC(=O)c1ccc(C2CCCCCC2)cc1,-0.6,0.4,5516,-2.9,·
Cn1c(-c2cccc(OCc3ccccc3)c2)nc2c1c(=O)[nH]c(=O)n2Cc1ccccc1,-0.2,11.3,2957,-1.3,61.8*
CCOC(=O)C1=CN(Cc2ccco2)S(=O)(=O)N(C)C1c1ccc(F)c(Cl)c1 (configuration not stated),-0.2,-1.0,3508,-11.0,5.4
CCOC(=O)c1c(C)c(C(=O)NCC2CCCO2)c(C)n1CC (configuration not stated),0.4,-5.7,10685,-3.0,-2.9
CC(NC(=O)COC(=O)c1cn(-c2ccccc2)nc1-c1cccs1)c1ccccc1 (configuration not stated),6.6,5.1,18189*,-10.4,-8.6
O=C1NCCc2onc(-c3ccc(Br)cc3)c21,-1.1,-8.1,4376,-5.3,·
CCOC(=O)/C(C#N)=C/c1cc2cc(C)c(C)cc2nc1Cl,-0.5,-3.6,3939,-8.0,0.0
COc1ccc(NC(=O)Nc2cccc([N+](=O)[O-])c2)cc1Cl,1.2,-4.2,2073,-3.1,105.7*
CC(=O)N(C(C)=O)c1c(N2CCOCC2)c2ccccc2oc1=O,4.2,6.1,21404*,-4.3,2.1
COc1cccc(C=NN(C)c2c([N+](=O)[O-])cc(C(F)(F)F)cc2[N+](=O)[O-])c1O,0.3,3.9,4224,-3.0,·
CCNC(=S)NNC(=O)Nc1ccccc1,-0.4,-0.7,23334*,-4.7,2.3
SMILES,BoNT-A LC inh2,BoNT F protease,Bead autofluor,Anthrax LF prot,MazEF act
CC(C)(C)c1cc(C(=O)NCc2ccco2)ccn1,-1.7,-4.7,24501*,-1.3,-0.9
CC1(C(=O)NS(=O)(=O)c2ccccc2Cl)CCN1C(=O)C/C=C/c1ccccc1 (configuration not stated),-0.4,2.0,3991,1.4,·
CCOC(=O)c1cc(-c2ccc(OC)cc2F)nc2c1c(C)nn2CCC#N,?,-4.8,25362*,-4.0,-9.1
CCn1c(=O)c2cc(C(=O)N(C)CC(OC)OC)sc2c2ccccc21,-3.2,2.7,2981,38.5*,12.9
CCOC(=O)C(=CNc1cc(C)ccc1C)C(=O)OCC,-2.7,-6.1,17727*,-2.8,4.8
CCOc1ccc(CCN2C(=O)CCC2(C)C(=O)NC(C)CC)cc1OCC (configuration not stated),-0.3,0.0,23716*,2.3,-13.3
O=S(=O)(c1ccc(Cl)cc1)N1CCNCC1,-2.1,-9.0,3776,-6.5,3.0
CCN(CC)CCC(O)(c1ccccc1)C1CCCCC1 (configuration not stated),-226.0,?,60438*,-209.1,2.1
COc1ccc(C(=O)N2CCC2(C)C(=O)NC(C)C)cc1OC (configuration not stated),0.0,6.4,2867,-3.3,·
Cc1cccc(NC(=S)NNC(=O)c2ccco2)c1,0.3,1.4,9510,-0.6,-20.8
COc1cc(C(=O)N2CCC2(C)C(=O)NC(C)C)cc(OC)c1OC (configuration not stated),-0.1,7.4,3897,-1.0,·
COc1ccc(N(Cc2cc(=O)[nH]c3ccccc23)C(=O)CCl)cc1,-0.6,-0.2,3658,-20.5,12.0
O=C(CN1C(=O)C(=O)N(CCC2=CCCCC2)C1=O)Nc1ccc(F)cc1F,-1.9,-2.9,9038,1.3,13.4
CCOC(=O)c1ccc(S(=O)(=O)N2CCN(C3CC(=O)N(c4ccc(OC)cc4)C3=O)CC2)cc1 (configuration not stated),0.0,1.1,3363,7.5,-0.2
Cc1cccc(NC(=S)N/N=C/c2ccc(Cl)c([N+](=O)[O-])c2)c1,1.1,2.3,9246,0.1,4.3
CC(C)(C)c1ccc(CC(=O)N2CCC2(C)C(=O)NCc2cccs2)cc1 (configuration not stated),-0.1,-0.2,3358,-0.7,·
Cc1ccccc1-c1cnc(C(O)c2c(C)cccc2C)[nH]1 (configuration not stated),-0.2,-0.3,2997,-4.2,·
COc1ccc(C(=O)/C=C/c2cn(CN3CCN(C)CC3)c3ccccc23)cc1,-1.0,-1.3,23529*,-1.0,-3.0
O=C(CN1CCC(C(=O)c2ccc(F)cc2)CC1)Nc1ccccc1,0.6,-0.9,19525*,0.3,-1.0
CCOC(=O)c1cc(-c2ccc(Cl)cc2)nc2c1c(C)nn2CCC#N,0.7,-1.4,3036,5.2,2.5
Cc1cc(=O)oc2cc(OC(C)C(=O)N3CCOCC3)ccc12 (configuration not stated),-0.8,-2.3,23796*,1.9,10.2
O=C(CCCCn1ccc(=O)[nH]c1=O)Nc1ccc(C(=O)O)c(O)c1,-0.4,-3.6,3417,-2.6,5.5
CCn1c(=N)c(S(=O)(=O)c2ccccc2)cc2c(=O)n3ccccc3nc21,0.6,-0.7,4563,-2.6,228.2*
O=C(CSc1nc2cc(Cl)ccc2s1)c1cc2ccccc2o1,3.3,-1.0,19577*,7.2,43.6
Cc1n[nH]c2ccc([N+](=O)[O-])cc2c1=O,-0.2,-2.5,3480,2.4,-1.8
COc1ccc2c(c1)CCc1c(C(=O)Nc3ccc(OC)c(OC)c3)noc1-2,-1.9,-3.0,20591*,-1.2,-4.0
COc1ccccc1CNC(=O)c1ccccc1N(C)S(C)(=O)=O,2.1,2.3,19853*,-0.4,10.2
CCCCN1C(=O)C(CC(=O)NCCN2CCOCC2)CC(C(=O)N(C(C)C)C(C)C)=C1C (configuration not stated),0.0,0.7,3336,0.5,-12.7
O=C(NCc1ccc2c(c1)OCO2)C1CCN(c2ncccn2)CC1,?,0.2,21984*,-0.3,-3.6
